# Pf growth 48h: Primary qHTS for delayed death inhibitors of the malarial parasite plastid, 48 hour incubation. P. falciparum luciferase growth in erythrocytes, 48 h. Potency, µM (highest dose often 28.7 µM), usual class: inhibitors. 5.9% of 310,000 active
#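 Cell-based growth assay: transgenic P. falciparum expressing firefly luciferase, cultured in red cells within RPMI 1640 containing 0.5% w/v Albumax, 24 mM bicarbonate and gentamycin. A drop in luciferase activity indicates inhibition.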
# LASV entry inh: qHTS for Inhibitors of binding or entry into cells for Lassa Virus; Lassa virus pseudotype entry inhibition, cell reporter; Potency, µM (series often up to 37.9 µM), usual class: inhibitors; 1.2% of 300,000 active; AID 540256, 2011; calls by dose curve; tested in HEK293 cells; note: nearly all actives have a fitted effect of over 50% in size
# MARV entry inh: qHTS for inhibitors of binding or entry into cells for Marburg Virus; Marburg virus pseudotyped entry inhibition, cell reporter; Potency, µM (highest dose often 37.8 µM), most hits filed as inhibitors; 1.8% of 300,000 active; calls by dose curve; tested in HEK293 cells
# Shiga inhibitor: A qHTS for Small Molecule Inhibitors of Shiga Toxin | Vero cells, Shiga toxin protein synthesis inhibition reporter | inhibition, % at 38.7 µM | 9.2% of 290,000 active; in the data active = inhibition mostly above about 28%, no sharp cut-off; inactive = mostly below about 43%
# Cycloheximide cs: Cycloheximide Counterscreen for Small Molecule Inhibitors of Shiga Toxin; cell reporter, cycloheximide protein synthesis inhibition counterscreen; max response, %; 12% of 300,000 active; AID 2314, 2010; in the data active = max response mostly above about 13%, no sharp cut-off; inactive = mostly below about 14%; note: read at 38.3 µM for the half of the compounds with a filed dose
# Pf growth 96h: Primary qHTS for delayed death inhibitors of the malarial parasite plastid, 96 hour incubation | P. falciparum luciferase reporter growth, 96 h | Potency, µM (doses to about 28.7 µM), hits mostly inhibitors | 6.9% of 320,000 active | AID 504834, 2011
#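 96 h incubation, 37 C, 5% CO2, of luciferase-reporter P. falciparum-infected RBCs (2% hematocrit, 0.05% parasitemia final) with test compounds; endpoint luminescence.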
# A number is an active result; . = inactive; ? = inconclusive; / = no result given; + = active, no number; [ ] = another dose, or the depositor's remark. Hits are enriched below; roughly 19% of the tested compounds scored in any of these assays. Unless noted, calls come from the whole dose curve; as a rule, active = well fitted inhibition curve with a large enough effect; inconclusive = small, poorly fitted or top-dose-only effect, or another doubt; inactive = no such curve, though single readings can be large or run the other way.
SMILES,Pf growth 48h,LASV entry inh,MARV entry inh,Shiga inhibitor,Cycloheximide cs,Pf growth 96h
CCCCCN(C(=O)NC(=O)Nc1nncs1)S(C)(=O)=O,/,.,.,.,.,/
Brc1ccc2c(c1)C(c1ccc(N3CCOCC3)cc1)=NNC(c1cccs1)=N2,?,.,.,.,.,?
COc1ccc(C2N=C(c3ccccc3)NC(c3ccccc3)=N2)cc1,.,.,?,.,.,.
CCOCCOC(=O)c1ccc(NC(=O)c2cc(OC)c(OC)c(OC)c2Br)cc1,.,.,.,.,.,.
CCn1c(C)c(C)c2cc(C(=O)N3CCN(c4ccccc4)CC3)ccc21,.,.,.,.,.,.
C#CCNC(=O)C1=C[C@H](c2ccc(C(F)(F)F)cc2)C[C@H](OCCCCO)O1,?,/,/,.,8.6,?
Cn1c(=O)cc(SCC(=O)NCC2COc3ccccc3O2)c2ccccc21 (stereo unspecified),.,?,.,.,.,2.94µM
O=C(N/N=C/c1cccc([N+](=O)[O-])c1)c1c[nH]c2ccccc12,.,.,.,79,34,.
COc1ccc(-c2ccc(-c3noc(-c4cc(OC)cc(OC)c4)n3)c(OC)n2)cc1,/,.,.,/,/,/
CCOC(=O)c1sc(NC(=O)CSc2ncn(-c3ccccc3)n2)nc1C,.,?,?,.,.,/
O=C(NCCCN1CCOCC1)c1sc2cc(F)ccc2c1Cl,.,?,?,42,38,.
Cc1ccc(C2C(C#N)=C(N)N(N(C)C)C3=C2C(=O)CCC3)cc1 (stereo unspecified),.,.,.,.,.,.
COCCCN(C(=O)CCOc1ccc(C(C)(C)C)cc1)c1c(N)n(Cc2ccccc2)c(=O)[nH]c1=O,13µM,.,.,/,/,?
Cc1cccc(NC(=O)C[n+]2ccc(N(C)C)cc2)c1,?,/,/,.,.,.
Cc1ccnc(SCC(=O)c2cc3ccccc3o2)n1,.,.,.,.,13,.
COc1ccc(OC)c(NC(=O)CSC2=Nc3ccccc3C3=NC(CCC(=O)NCCc4ccccc4)C(=O)N23)c1 (stereo unspecified),/,.,/,/,/,/
CNC(=O)CSc1nnc(-c2ccco2)n1-c1cc(C)ccc1C,.,/,/,.,.,12µM
O=C(NC12CC3CC(CC(C3)C1)C2)OC1CN2CCC1CC2 (stereo unspecified),.,.,?,.,.,.
CCn1cc(C(=O)NCc2ccccc2)c(=O)c2cc(S(=O)(=O)N3CCCCCC3)ccc21,/,?,.,/,/,/
CCc1noc(C)c1C(=O)N1CCSC1=Nc1cccc(Cl)c1C,?,?,?,.,.,2.9µM
O=C(COC(=O)CCc1nc2ccccc2c(=O)[nH]1)Nc1ccc(Cl)cn1,.,/,/,.,.,.
O=C(Nc1cccnc1)c1ccc(Cl)c(Cl)c1,?,/,/,/,24,6.6µM
O=C(Nc1nc2c(Br)cc(Br)cc2c(=O)s1)C1CCC1,2.3µM,/,/,.,.,.
N=C(N)N1CCc2ccccc21,.,.,.,.,.,.
Cc1cccc(-n2c(N)cc(=O)nc2SCC(=O)Nc2ccccc2)c1,/,.,.,.,.,.
SMILES,Pf growth 48h,LASV entry inh,MARV entry inh,Shiga inhibitor,Cycloheximide cs,Pf growth 96h
CC1Cc2nc(SCC(N)=O)n(Cc3ccccc3)c(=O)c2S1 (stereo unspecified),?,/,/,.,.,?
Cc1cc(Nc2ccccc2F)n2nc(Cc3ccc(Cl)cc3)nc2n1,/,.,?,/,/,/
CCn1c(SCC(=O)Nc2cccc(F)c2)nc2c(c1=O)SC(C)C2 (stereo unspecified),4.1µM,/,/,.,.,2.6µM
COCCn1c(=NC(=O)C(C)(C)C)sc2cc([N+](=O)[O-])ccc21,.,?,.,.,19,.
CCc1nnc(NC(=O)c2cc3ccccc3oc2=O)s1,.,.,.,.,11,/
Cc1ccc(Nc2nc(N/N=C/c3c[nH]c4ccccc34)nc(N3CCOCC3)n2)cc1,?,15µM,0.21µM,.,15,?
COc1ccccc1C(=O)NNC(=O)c1ccc(NS(=O)(=O)c2cccs2)cc1,.,.,.,.,.,.
CCC1CCc2sc(C(=O)NCC(c3ccc(OC)cc3)N3CCCC3)cc2C1 (stereo unspecified),11.7µM,?,?,/,/,?
CC(C)CCNc1nc(N)c([N+](=O)[O-])c(N2CCCCCC2)n1,3.7µM,/,/,.,.,2.08µM
CC(=O)c1cccc(N(CC(=O)N2CCOCC2)S(C)(=O)=O)c1,.,.,.,.,.,/
O=C(CCn1c(=O)c2cccn2c2cccnc21)N1CCN(c2ccccc2)CC1,/,.,/,/,/,/
Cc1ccc(-n2c(-c3ccccc3)cc(/C=N/NC(=O)CC#N)c2-c2ccccc2)cc1,?,/,/,.,.,.
O=C(CNc1cccc(S(=O)(=O)N2CCOCC2)c1)N1CCc2ccccc21,.,/,/,45,10,.
O=C(NCCN1CCOCC1)C(Sc1ccccc1)c1ccccc1 (stereo unspecified),.,.,?,.,.,.
CCOC(=O)c1sc2nc3c(SCCC#N)cc(C(=O)c4cc(F)ccc4O)cn3c(=O)c2c1C,0.828µM,.,.,.,.,0.828µM
COC(=O)c1ccc(C(=O)Nc2ccc3nc(-c4ccncc4)[nH]c3c2)cc1,.[0.00184 µM],/,/,.,.,.
NS(=O)(=O)c1ccc(CCNC(=O)C2CCCCC2)cc1,?,.,.,.,.,.
Cc1ccc(S(=O)(=O)N2CCCC2CNC(=O)c2ccc(F)c(F)c2)cc1 (stereo unspecified),10µM,.,.,/,/,?
COC(=O)C(C)Oc1ccc2cc(-c3ccccc3)c(=O)oc2c1 (stereo unspecified),.,.,?,.,.,.
O=C(N/N=C/c1cc([N+](=O)[O-])ccc1O)NC12CC3CC(CC(C3)C1)C2,.,.,.,96.2,73.4,3.29µM
Cc1[nH]c(=O)[nH]c(=O)c1S(=O)(=O)N1CCC(C(=O)N2CCN(c3cccc(C(F)(F)F)c3)CC2)CC1,10µM,.,.,.,.,.
CCOc1ccccc1NC(=O)c1nc(SC(C)C)ncc1Cl,/,.,.,/,/,/
Cc1ccc2oc(C(=O)NC3CCS(=O)(=O)C3)c(C)c2c1 (stereo unspecified),.,/,/,35.0,29.9,.
COc1cc(OC)cc(-c2nnc3n2N=C(c2cc(OC)ccc2OC)CS3)c1,/,/,/,.,.,/
O=C1NC(c2ccccc2)=C(c2ccc3ccccc3n2)C(c2ccncc2)N1 (stereo unspecified),.,.,.,.,.,?
O=C(Nc1ccc(-c2csc(Nc3ccccc3)n2)cc1)c1cc([N+](=O)[O-])cc(C(F)(F)F)c1,0.59µM,/,/,.,.,0.47µM
O=C(NC1CCCCC1)N1CCCC(c2nc3ccccc3[nH]2)C1 (stereo unspecified),.,.,.,.,.,1.47µM

# Source: PubChem
